91 compounds from PubChem BioAssay AID449739 (Vanderbilt High Throughput Screening Facility, 2010) can be followed below.

In all, about 100,000 compounds went through this assay and about 4,200 (4.2%) were called active.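 How the source made its calls: active means single-dose well whose peak fluorescence ratio is a statistical outlier from its plate by either plate-standardised score or position-corrected B-score; inactive means the rest.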 Many of the other results were omitted from the sample, so actives are more common in it than they were.

The assay deals with Voltage-dependent T-type calcium channel subunit alpha-1H (Homo sapiens) (UniProt O95180). In words: Cav3.2 calcium influx blockers – cell-based, Fluo-4 calcium fluorescence, FDSS, MLSMR library, primary screen (AID 449739). Conditions: Cav3.2-expressing cells, at 10 µM, active compounds read low.
Voltage-dependent T-type calcium channel subunit alpha-1H (Homo sapiens), sequence (O95180 whole entry, looked up): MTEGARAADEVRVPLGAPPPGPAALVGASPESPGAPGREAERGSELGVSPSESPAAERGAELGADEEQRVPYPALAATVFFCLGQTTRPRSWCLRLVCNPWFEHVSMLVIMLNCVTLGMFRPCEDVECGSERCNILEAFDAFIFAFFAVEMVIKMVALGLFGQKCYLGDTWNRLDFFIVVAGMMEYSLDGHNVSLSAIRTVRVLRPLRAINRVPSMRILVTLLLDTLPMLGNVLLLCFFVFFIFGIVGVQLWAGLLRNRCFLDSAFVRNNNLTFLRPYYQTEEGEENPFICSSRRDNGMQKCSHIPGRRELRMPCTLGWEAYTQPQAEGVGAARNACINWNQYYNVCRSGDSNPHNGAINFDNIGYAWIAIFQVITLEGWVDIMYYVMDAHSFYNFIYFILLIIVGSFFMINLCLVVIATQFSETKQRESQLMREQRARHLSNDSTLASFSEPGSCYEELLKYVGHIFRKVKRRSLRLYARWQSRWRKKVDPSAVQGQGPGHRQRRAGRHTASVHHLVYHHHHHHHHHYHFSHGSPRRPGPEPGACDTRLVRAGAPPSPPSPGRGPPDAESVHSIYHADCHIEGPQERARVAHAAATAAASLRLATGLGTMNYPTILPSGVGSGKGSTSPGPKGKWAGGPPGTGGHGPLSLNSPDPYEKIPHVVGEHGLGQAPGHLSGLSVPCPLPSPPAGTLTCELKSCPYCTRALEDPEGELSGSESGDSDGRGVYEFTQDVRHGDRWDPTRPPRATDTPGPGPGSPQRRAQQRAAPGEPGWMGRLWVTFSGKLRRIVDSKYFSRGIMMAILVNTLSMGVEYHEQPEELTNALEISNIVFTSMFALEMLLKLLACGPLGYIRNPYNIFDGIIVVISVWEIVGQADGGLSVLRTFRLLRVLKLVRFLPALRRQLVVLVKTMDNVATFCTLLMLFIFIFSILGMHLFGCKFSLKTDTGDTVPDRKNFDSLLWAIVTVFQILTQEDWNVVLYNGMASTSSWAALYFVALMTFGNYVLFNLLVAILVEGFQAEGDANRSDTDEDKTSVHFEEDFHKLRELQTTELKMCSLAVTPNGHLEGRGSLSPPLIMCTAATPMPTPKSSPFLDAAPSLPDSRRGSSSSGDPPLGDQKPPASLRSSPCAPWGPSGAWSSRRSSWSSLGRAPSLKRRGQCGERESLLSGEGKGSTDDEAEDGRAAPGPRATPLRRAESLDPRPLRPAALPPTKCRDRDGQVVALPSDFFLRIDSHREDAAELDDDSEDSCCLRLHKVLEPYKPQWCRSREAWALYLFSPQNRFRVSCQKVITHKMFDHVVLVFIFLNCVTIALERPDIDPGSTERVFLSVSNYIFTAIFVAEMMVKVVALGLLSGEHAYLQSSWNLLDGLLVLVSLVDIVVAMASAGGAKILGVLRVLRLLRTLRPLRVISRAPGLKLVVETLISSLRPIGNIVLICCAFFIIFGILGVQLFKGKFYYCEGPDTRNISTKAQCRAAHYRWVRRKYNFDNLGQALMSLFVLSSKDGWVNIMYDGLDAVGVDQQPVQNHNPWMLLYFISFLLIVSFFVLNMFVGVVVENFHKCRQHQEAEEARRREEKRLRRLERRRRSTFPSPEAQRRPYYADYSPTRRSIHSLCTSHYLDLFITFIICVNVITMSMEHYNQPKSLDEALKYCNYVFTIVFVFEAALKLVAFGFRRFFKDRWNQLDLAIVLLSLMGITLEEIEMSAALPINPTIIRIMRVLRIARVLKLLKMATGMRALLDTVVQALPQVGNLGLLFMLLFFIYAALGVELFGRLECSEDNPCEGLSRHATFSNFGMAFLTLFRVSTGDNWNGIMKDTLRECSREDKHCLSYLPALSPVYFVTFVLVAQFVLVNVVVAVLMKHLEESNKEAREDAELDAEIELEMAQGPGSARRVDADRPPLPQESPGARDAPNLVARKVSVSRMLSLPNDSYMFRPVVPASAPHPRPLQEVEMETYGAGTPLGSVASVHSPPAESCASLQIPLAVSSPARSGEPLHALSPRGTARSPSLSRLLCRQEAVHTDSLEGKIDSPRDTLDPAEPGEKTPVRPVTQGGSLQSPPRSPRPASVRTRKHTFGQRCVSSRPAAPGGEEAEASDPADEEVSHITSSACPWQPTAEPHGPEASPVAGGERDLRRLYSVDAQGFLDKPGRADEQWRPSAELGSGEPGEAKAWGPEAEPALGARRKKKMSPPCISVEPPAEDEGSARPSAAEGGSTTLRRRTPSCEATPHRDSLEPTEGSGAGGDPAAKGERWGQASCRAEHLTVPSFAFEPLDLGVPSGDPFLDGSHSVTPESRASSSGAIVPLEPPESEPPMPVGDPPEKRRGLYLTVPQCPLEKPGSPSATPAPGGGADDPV
In the case of `Cc1nnc(NC(=O)CSc2nc(C3CCCCC3)nc3ccccc23)s1`, the B-score is -0.12 (inactive).
With `c1ccc(CSc2nnc(-c3ccco3)c(-c3ccco3)n2)cc1`, the B-score was 0.232 (inactive).
The same measure for `O=C(COC(=O)c1ccccc1NC(=O)c1ccco1)Nc1ccc2c(c1)OC(F)(F)O2`: -1.68 (inactive).
The same measure for `CCc1ccc2c(c1)cc(CN(C(=S)Nc1ccccc1Cl)C1CC1)c1nnnn12`: 0.523 (inactive).
The same measure for `O=C(CC1NCCNC1=O)Nc1ccc(Oc2ccccc2)cc1` (stereo unspecified): -5.21 (active); for `CCCCNC(=S)NNC(=O)c1cc(C)on1`: 0.531 (inactive).
On to `CC(C)(C)NS(=O)(=O)CC12CCC(CC1=O)C2(C)C` (stereo unspecified), for which the B-score was 0.0444 (inactive).
The same measure for `C[C@@H]1NC(=O)c2cc([N+](=O)[O-])cc(F)c2NCCC[C@@H](C(N)=O)NC(=O)[C@H](CC(N)=O)NC1=O`: 0.0125 (inactive); for `C=CCNc1nc(N)c(C(=C(C#N)C#N)c2ccccc2)s1`: -0.0432 (inactive).
The same measure for `O=C(c1cccc2ccccc12)N1CCN(c2ccccc2F)CC1`: -2.56 (inactive).
As to `OCCCN1c2ccccc2Nc2nnc(-c3ccccc3)cc21`, the B-score was 0.492 (inactive).
On to `Cc1cccc(C)c1NC(=O)CSc1nnc(-c2ccccc2)n1Cc1ccc2c(c1)OCO2`, for which the B-score is -6.18 (active).
Consider `Cc1ccc(C(=O)NC2CCN(C(=O)N3CCOCC3)CC2)cc1`, for which the B-score was 1.24 (inactive).
In the case of `Cc1cc(-c2cccs2)nc(-n2cccc2)n1` it was 0.352 (inactive); in that of `CCOc1ccc(C(C)C)cc1S(=O)(=O)n1nc(C)cc1C`, -4.23 (active).
The same measure for `C/C=C(\C)C(=O)NCCN1C2=NC[C@H](Cc3ccc(O)cc3)N2C[C@@H]1Cc1ccc(OC)cc1`: -0.0234 (inactive); for `COc1ccccc1OCCNc1cc(N2CCOCC2)ccc1[N+](=O)[O-]`: -0.763 (inactive); for `O=C(CSc1ncnc2c1cnn2CCc1ccccc1)Nc1ccc(F)cc1`: 0.0976 (inactive).
For `CC(C)C(=O)OCC(=O)Nc1ccc2c(c1)CCC2`, the B-score is 0.246 (inactive).
`CCOc1ccc(S(=O)(=O)n2ccnc2)c2ccccc12`: the B-score is 0.109 (inactive).
The same measure for `COc1ccccc1C(=O)Nc1ccc(NC(=O)c2ccco2)c(C)c1`: -5.24 (active).
Turning to `Cc1ccc(Cn2c(C)nc3c(c2=O)c2nc4ccccc4nc2n3Cc2ccco2)cc1`, the B-score was -6.69 (active).
In the case of `CCO[C@@H]1OC(C(=O)NC2CC2)=C[C@H](C)[C@H]1CCCO` it was 0.361 (inactive); in that of `CCCCN1C(N)=NC[C@@H]1Cc1ccccc1`, -0.563 (inactive); in that of `COC(C/C=C/C(=O)[C@@H](C)OCc1ccccc1)OC`, -1.65 (inactive).
The same measure for `CC(C)Oc1ccc(CCc2n[nH]c(=S)n2Cc2ccccc2)cc1`: -1.48 (inactive); for `COc1ccccc1CSc1nc2ccccc2[nH]1`: -0.942 (inactive).
In the case of `O=C(NCc1ccco1)c1cc2sccc2n1Cc1ccc(F)cc1` it was -5.53 (active); in that of `CCCNC(=S)NC1CC2CCCC(C1)N2CC(C)C` (stereo unspecified), 1.82 (inactive).
For the compound `O=C(O)CC(c1ccccc1)n1cnnn1` (stereo unspecified), the B-score was 0.533 (inactive).
The same measure for `O=C(CSCc1ccc(Cl)cc1)N1CCN(Cc2ccc3c(c2)OCO3)CC1`: -5.77 (active).
In the case of `O=C(O)C1CC=CCC1C(=O)Nc1ccccc1C(=O)N1CCN(c2ccccc2)CC1` (stereo unspecified) it was 0.0959 (inactive).
`Cc1ccc(C2(c3ccc(C)cc3)NC(=O)N(Cc3c(C)noc3C)C2=O)cc1`: the B-score was -6.31 (active).
The same measure for `Cc1ccc(C(=O)NNC(=O)OC(C)(C)C)c(Cl)c1`: -0.27 (inactive); for `CCOC(=O)C1CCCN(C(=O)CN(c2ccc(OC)cc2)S(=O)(=O)c2c(C)noc2C)C1` (stereo unspecified): 0.012 (inactive).
In the case of `Fc1ccccc1COc1ccccc1CNCc1ccncc1` it was 0.584 (inactive).
In the case of `CSc1cccc(NC(=O)CSc2ccccc2)c1` it was -6.09 (active).
Consider `O=C(O)CSCc1nc2ccccc2s1`, for which the B-score was 1.19 (inactive).
The same measure for `COC(=O)C1(O)CC(C(C)C)=NN1C(=O)c1ccc(Cl)cc1` (stereo unspecified): -0.542 (inactive); for `Cc1ccc(Cl)cc1NC(=O)COC(=O)C1CCCCC1`: -0.13 (inactive); for `CC(Oc1ccc2ccccc2c1)C(=O)NNC(=S)NC(=O)c1ccco1` (stereo unspecified): -7.25 (active).
On to `COc1ccccc1NC(=O)CSc1nnc(Cn2nnc(-c3ccccc3)n2)n1-c1ccccc1`, for which the B-score is -7.2 (active).
In the case of `CC(C)c1ccc(N2CCN(C(=O)c3ccccc3NC(=O)/C=C(\C(=O)O)c3ccccc3)CC2)cc1` it was -0.303 (inactive).
The same measure for `COc1ccc(SCc2noc(C(=O)NCC3CCCO3)c2C(=O)O)cc1` (stereo unspecified): 1.72 (inactive); for `CCn1c(O)c(N=NC2=NC(=O)CS2)c2cc(C)ccc21`: -4.99 (active); for `COC(=O)CNC(=O)c1ccccc1[N+](=O)[O-]`: 2.22 (inactive).
Take `C=CCC1(C(=O)N(C)Cc2ccccc2)CCN(C(=O)OC(C)(C)C)CC1`: the B-score was -0.119 (inactive).
The same measure for `O=C(/C=C/c1cccs1)c1cc(Cl)ccc1OC(=O)N1CCOCC1`: -1.17 (inactive); for `Cc1noc(C)c1S(=O)(=O)N(CC(=O)Nc1ccc2c(c1)OCCO2)c1ccc(C(C)C)cc1`: -2.62 (inactive); for `COCCN1C(=O)N[C@@H](CCc2ccccc2)[C@H](C(C)=O)[C@H]1C`: 0.713 (inactive).
In the case of `COc1ccc2oc(C)c(NC(C)=O)c2c1` it was 0.131 (inactive); in that of `Cc1ccccc1NC(=O)C(C)c1ccc(-c2ccccc2)c(F)c1` (stereo unspecified), -0.689 (inactive).
In the case of `CCn1cc(C(=O)NCc2ccc3c(c2)OCO3)c2cc(OC)c(OC)cc2c1=O` it was 0.417 (inactive); in that of `CCCCC(=O)Nc1nc(C)c(-c2csc(Nc3ccc(Cl)cc3)n2)s1`, 0.015 (inactive); in that of `CCOc1c2ccc(C(=O)NCc3ccc4c(c3)OCO4)cc2nn1C`, 0.329 (inactive).
On to `CS(=O)(=O)n1nc(-c2ccccc2)nc1NCc1ccco1`, for which the B-score was 0.406 (inactive).
In the case of `C=CCn1c(SCC(=O)Nc2nc3ccccc3s2)nnc1-c1ccccc1O` it was -5.9 (active).
The same measure for `Cc1cccc(OCc2nnc(SCc3nc4cc(C(F)(F)F)ccc4c(=O)[nH]3)o2)c1`: -1.8 (inactive); for `CC(=O)N[C@H]1[C@H]([C@H](O)[C@H](O)CO)OC(C(=O)O)=C[C@@H]1O`: 0.744 (inactive).
Take `CCO[C@@H]1OC(C(N)=O)=C[C@H](c2ccc(Br)cc2)[C@H]1CCCO`: the B-score was 0.335 (inactive).
With `Cc1cc2nnc(SCC(=O)N3CCN(c4ccccc4)CC3)n2c(N)n1`, the B-score was 0.355 (inactive).
In the case of `COc1cccc(N2CC(C(=O)Nc3c(C)cccc3C)CC2=O)c1` (stereo unspecified) it was 0.386 (inactive); in that of `O=C(NC1CC1)C1=C[C@H](c2coc3ccccc3c2=O)C[C@H](OCCCCO)O1`, 0.0579 (inactive).
The same measure for `CCCn1c(C)cc(C(=O)COC(=O)c2c(C)nn(-c3ccccc3)c2C)c1C`: -3.42 (inactive).
In the case of `CCc1nnc(SCc2cccc(F)c2)nc1CC` it was -2.53 (inactive).
As for `COc1c(O)cc2oc(-c3ccc(O)c(O)c3)cc(=O)c2c1O`, the B-score was 1.78 (inactive).
For the compound `Cc1nn(C)cc1/C=N/NC(=O)c1sc2ccccc2c1Cl`, the B-score was 2.17 (inactive).
In the case of `Cc1ccc2cc(CCNC(=O)c3c(-c4ccccc4Cl)noc3C)c(=O)[nH]c2c1` it was -4.54 (active); in that of `COc1cccc(NC(=O)CN(C)S(=O)(=O)c2ccc(C)cc2)c1`, 0.446 (inactive); in that of `CCOc1[nH]n(-c2ccc(Cl)cc2)c(=O)c1C=Nc1ccc(O)cc1`, -0.0117 (inactive).
The same measure for `O=C(C1=C[C@H](c2coc3ccccc3c2=O)C[C@H](OCc2ccc(CO)cc2)O1)N1CCOCC1`: 0.0258 (inactive); for `Cc1ccc(C(=O)NCC(=O)O)cc1S(=O)(=O)N1CCCCC1`: 1.06 (inactive); for `CCCC(=O)Nc1nc2ccc(NC(=O)c3cccnc3)cc2s1`: -0.392 (inactive).
In the case of `CCS(=O)(=O)n1nc(-c2ccccc2)nc1SCc1ccccc1` it was -3.19 (active); in that of `Cc1cccc(OCCCC(=O)Nc2ccc(S(=O)(=O)N3CCCC3)cc2)c1`, -4.11 (inactive).
As for `COc1ccc(C2/C=C\CN(CC(C)C)CC(=O)N2Cc2ccc(F)cc2)cc1` (stereo unspecified), the B-score was -0.399 (inactive).
The same measure for `ONC(=Nc1ccc(Cl)cc1)c1ccccc1Cl`: -1.41 (inactive); for `CN1CC(c2ccccc2)C2(COc3ccccc3C2=O)C12C(=O)Nc1ccccc12` (stereo unspecified): -2.68 (inactive).
The same measure for `O=C(NCCSCc1ccccc1)c1ccc(Cl)c(S(=O)(=O)N2CCOCC2)c1`: -3.48 (inactive); for `O=C(Nc1cccc2ncccc12)C(Cl)(Cl)Cl`: 1.36 (inactive).
In the case of `COc1cccc(NC(=O)c2nn(C34CC5CC(CC(C5)C3)C4)cc2[N+](=O)[O-])c1` it was -4.14 (active).
`COc1ccccc1N1CCN(Cc2ccc(OC)c3ccccc23)CC1`: the B-score was -1.06 (inactive).
The same measure for `O=C(c1ccccc1)c1cccn1CC(=O)N1CCN(c2ccc(F)cc2)CC1`: -6.62 (active).
As to `O=C(Nc1ccc(Cl)cc1)N1CCc2[nH]c3ccccc3c2C1`, the B-score was -6.38 (active).
The same measure for `CCn1cc(C(=O)NCC2COc3ccccc3O2)c2cc(OC)c(OC)cc2c1=O` (stereo unspecified): -0.122 (inactive); for `C=CCn1c(-c2ccc(Cl)cc2)ccc(C#N)c1=O`: -1.56 (inactive); for `C#CCOCCOCCOCCNc1nc(N2CCN(C(=O)[C@H](C(C)C)n3cc(CCO)nn3)CC2)nc(N2CCN(C(=O)[C@H]([C@@H](C)CC)n3cc(CCCN=C(N)N)nn3)CC2)n1`: 0.0921 (inactive).
For the compound `Cc1[nH]n(-c2cccc(Cl)c2)c(=O)c1-c1ccc(Cl)cc1`, the B-score was -7.48 (active).
The same measure for `C#Cc1ccc([C@@H]2C=C(C(=O)O)O[C@H](OCCCCO)C2)cc1`: -1.58 (inactive); for `C/C=C(/C)C(=O)Nc1cccc(C2=NOC3(C2)C[C@@H](C(N)=O)N(C(=O)C2(C)CC2)C3)c1` (stereo partly specified): -0.695 (inactive); for `Cc1ccc(S(=O)(=O)NCC(=O)N2CCN(c3ccccn3)CC2)cc1`: 0.189 (inactive).
